Assay [1] can be described thus: stimulators of insulin release from INS-1E, primary screen, cell-based, 5 mM glucose, NPC library (AID 1117329;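 active = compound raises insulin release from rat beta cells at 5 mM glucose, no numeric limit stated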; also: reference of the scale not given here). As to conditions: rat INS-1E insulin secretion, at 10 µM, active compounds read high.
The nature of assay [2]: growth inhibition of GSK3B-pretreated HCT116 cells – cell-based, CellTiter-Glo, 0.2 to 20 µM (AID 1117336;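 active = compounds lowering colon cancer cell viability after pretreatment blocking the GSK3B kinase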). The conditions noted are these: HCT116 viability after GSK3B inhibitor, at 20 µM, active compounds read high. For orientation: Cellular ATP, detected with luciferase, serves as a proxy for viable cell number.
A short description of assay [3]: inhibition of endothelial tube formation, primary screen, imaging, VEGF stimulated, CD31 staining, tube area, NPC library (AID 1117340;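 active = compound that reduces growth-factor-driven endothelial tube area in a mixed cell culture, no cutoff stated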). As to conditions: VEGF-stimulated ADSC/ECFC co-culture, at 10 µM, active compounds read high.
Assay [4] is described as follows: GLP1 release stimulators, primary, NCI-H716, NPC library (AID 1117341). Also: reference of the scale not given here. The conditions noted are these: NCI-H716 cells, at 10 µM, active compounds read high.
Assay [5] in a line: HCT116 colon cancer cell growth inhibition, primary screen, CellTiter-Glo luminescence, NPC library (AID 1117342;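 active = compounds that lower survival of HCT116 colon cancer cells in the luminescence readout, no numeric limit stated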). As to conditions: at 20 µM (top of the series).
Assay [6] can be described thus: reduced SW480 viability measured with CellTiter-Glo, NPC library, primary (AID 1117343;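 active = compounds that lower viability of the colon cancer cells in the luminescence readout, with no numeric limit stated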). As to conditions: CellTiter-Glo luminescence; at 20 µM (top of the series).
Assay [7] is described as follows: NPC library primary testing for decreased DLD-1 cell viability via CellTiter-Glo (AID 1117346;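 active = compounds that lower survival of DLD-1 colon cancer cells in the luminescence readout, no cutoff given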). The conditions noted are these: DLD-1 viability, CellTiter-Glo luminescence; at 20 µM (top of the series).

A number with no mark means an inactive call. Calls of active or inactive are those of the source.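 The calls were made as follows, unless noted: active = compound raises GLP1 secretion from the human gut endocrine cells, with no numeric limit stated; inactive = the rest.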

Take `O=C(O)CSCC(=O)NC1CCSC1=O` (stereo unspecified): the insulin secretion stimulation in assay [1] was -1.9%. For the same compound, the viability decrease in assay [2] is -4%. In addition, in assay [3], the tube area decrease was -2.7%. For the same compound, the GLP1 secretion stimulation in assay [4] was -0.3%. In addition, the inhibition of viability in assay [5] was 9%. Moreover, the figures for the viability decrease (inhibition) in assay [6] and in assay [7] were 15.2% and -4.25%, respectively.

With `O=C1CC2(CCCC2)CC(=O)N1CCCCN1CCN(c2ncccn2)CC1`, the insulin secretion stimulation in assay [1] is -0.8%. In assay [2], the viability decrease was 20.1%. In addition, in assay [3], the tube area decrease is -1.5%. Further, the GLP1 secretion stimulation in assay [4] is 1.7%. The inhibition of viability in assay [5] was 39.4%. The results for the viability decrease (inhibition) in assay [6] and in assay [7] were 20.4% and 1.7%, respectively.

For `O=C(O)CN1C(=O)c2cccc3cccc(c23)C1=O`, in assay [1], the insulin secretion stimulation was -1.8%. The viability decrease in assay [2] is -2.7%. Moreover, the tube area decrease in assay [3] was -6.3%. In addition, the GLP1 secretion stimulation in assay [4] was 1.6%. The inhibition of viability in assay [5] was -17.1%. In addition, the viability decrease (inhibition) was 22.8% in assay [6] and 2.05% in assay [7].

`CCc1nn(CCCN2CCN(c3cccc(Cl)c3)CC2)c(=O)n1CCOc1ccccc1`: the insulin secretion stimulation in assay [1] is -1.1%. Also, the viability decrease in assay [2] was 67.2% (active). Moreover, in assay [3], the tube area decrease is 30.7%. Further, the GLP1 secretion stimulation in assay [4] was -2.9%. The inhibition of viability in assay [5] is 85.7% (active). Further, the values for the viability decrease (inhibition) in assay [6] and in assay [7] were 91.5% (active) and 81.3% (active), respectively.

With `CN1CCC(=C2c3ccccc3CCc3sccc32)CC1`, the insulin secretion stimulation in assay [1] is 6.65%. Besides, the viability decrease in assay [2] is 47.1%. Moreover, the tube area decrease in assay [3] was 28.1%. Also, in assay [4], the GLP1 secretion stimulation is 5.3%. Besides, the inhibition of viability in assay [5] is 20.1%. Moreover, the viability decrease (inhibition) in assay [6] is 103% (active); in assay [7] it was 26.9%.

For `CCCCNc1c(C(=O)OCC)c(C)nc2c1cnn2CC`, the insulin secretion stimulation in assay [1] was 6.8%. Also, the viability decrease in assay [2] was 93.3% (active). Also, the tube area decrease in assay [3] is 10.7%. In addition, the GLP1 secretion stimulation in assay [4] was 3.7%. The inhibition of viability in assay [5] is 94.4% (active). In addition, the values for the viability decrease (inhibition) in assay [6] and in assay [7] were 124% (active) and 78.4% (active), respectively.

On to `CCOC(=O)C1=C(C)NC(C)=C(C(=O)OCC)C1c1ccccc1/C=C/C(=O)OC(C)(C)C`, for which the insulin secretion stimulation in assay [1] is 0.3%. The viability decrease in assay [2] is 117% (active). Further, in assay [3], the tube area decrease was 101% (active). For the same compound, the GLP1 secretion stimulation in assay [4] was -0.4%. Besides, the inhibition of viability in assay [5] was 124% (active). Moreover, the results for the viability decrease (inhibition) in assay [6] and in assay [7] were 158% (active) and 101% (active), respectively.

As to `CN1CCN(C2=Nc3cc(F)ccc3Cc3ccccc32)CC1`, the insulin secretion stimulation in assay [1] was 3.3%. For the same compound, the viability decrease in assay [2] was 12.5%. Moreover, the tube area decrease in assay [3] is 13%. In assay [4], the GLP1 secretion stimulation was 8%. Besides, the inhibition of viability in assay [5] was 37.7%. Moreover, the viability decrease (inhibition) in assay [6] was 26.9%; in assay [7], -2.4%.

Turning to `CCc1c(C)[nH]c2c1C(=O)C(CN1CCOCC1)CC2` (stereo unspecified), in assay [1], the insulin secretion stimulation was 1.8%. Moreover, in assay [2], the viability decrease is 2.2%. The tube area decrease in assay [3] was -10.5%. The GLP1 secretion stimulation in assay [4] is 5.2%. Further, the inhibition of viability in assay [5] was -24.1%. Further, the viability decrease (inhibition) was -3.8% in assay [6] and -11% in assay [7].

Turning to `NC(N)=NC(=O)Cc1c(Cl)cccc1Cl`, the insulin secretion stimulation in assay [1] is -2.2%. Moreover, the viability decrease in assay [2] was 16.7%. For the same compound, in assay [3], the tube area decrease was 11.5%. The GLP1 secretion stimulation in assay [4] is -3%. Further, the inhibition of viability in assay [5] is 68.9% (active). The figures for the viability decrease (inhibition) in assay [6] and in assay [7] were 34.1% and 29%, respectively.

With `COc1cc2c(N3CCN(C(=O)Nc4ccc(OC(C)C)cc4)CC3)ncnc2cc1OCCCN1CCCCC1`, the insulin secretion stimulation in assay [1] is 7%. Moreover, the viability decrease in assay [2] was 75.1% (active). The tube area decrease in assay [3] is 11%. Also, in assay [4], the GLP1 secretion stimulation was 11.5%. The inhibition of viability in assay [5] is 93.9% (active). The viability decrease (inhibition) in assay [6] was 38.5%; in assay [7] it was 10.1%.

As to `O=C1N(c2ccccc2)c2ccccc2C1(Cc1ccncc1)Cc1ccncc1`, in assay [1], the insulin secretion stimulation is 1.2%. Moreover, the viability decrease in assay [2] was -9.5%. For the same compound, the tube area decrease in assay [3] is 17.6%. Moreover, the GLP1 secretion stimulation in assay [4] was 2.6%. The inhibition of viability in assay [5] is -4.7%. The viability decrease (inhibition) in assay [6] is 23.8%; in assay [7] it was -3.9%.

For the compound `COC(=O)C1=C(C)NC(C)=C(C(=O)OC(C)C)C1c1cccc2nonc12` (stereo unspecified), the insulin secretion stimulation in assay [1] was -0.7%. In assay [2], the viability decrease was -4.5%. In addition, the tube area decrease in assay [3] is 13.7%. Further, in assay [4], the GLP1 secretion stimulation was -2.4%. In addition, the inhibition of viability in assay [5] is 48.4%. In addition, the viability decrease (inhibition) in assay [6] is 20.8%; in assay [7], 11.2%.

As for `COc1cc(OC)c(C(=O)CCCN2CCCC2)c(OC)c1`, in assay [1], the insulin secretion stimulation was -1%. Besides, in assay [2], the viability decrease was -39.3%. In addition, the tube area decrease in assay [3] was 17.2%. In assay [4], the GLP1 secretion stimulation was 0.3%. Further, the inhibition of viability in assay [5] was -8%. For the same compound, the viability decrease (inhibition) is 0.7% in assay [6] and -31.7% in assay [7].

`NS(=O)(=O)c1cc2c(cc1Cl)NC(C1CC3C=CC1C3)NS2(=O)=O` (stereo unspecified): the insulin secretion stimulation in assay [1] is -1%. Moreover, in assay [2], the viability decrease is -17%. Also, the tube area decrease in assay [3] was 2.9%. Moreover, the GLP1 secretion stimulation in assay [4] is -2.5%. The inhibition of viability in assay [5] was -8.27%. The viability decrease (inhibition) in assay [6] was 8.9%; in assay [7], -15.4%.

In the case of `O=C(O)/C=C(\CC(=O)O)C(=O)O`, in assay [1], the insulin secretion stimulation was -2.3%. Moreover, the viability decrease in assay [2] was 0.55%. For the same compound, the tube area decrease in assay [3] was 5.8%. In addition, the GLP1 secretion stimulation in assay [4] was 3.5%. The inhibition of viability in assay [5] was 7.4%. The viability decrease (inhibition) in assay [6] is 39.3%; in assay [7], 11.3%.

Turning to `O=P(O)(O)C(O)(Cc1cccnc1)P(=O)(O)O`, in assay [1], the insulin secretion stimulation is -1.8%. Besides, in assay [2], the viability decrease was 5.7%. The tube area decrease in assay [3] was 18.1%. The GLP1 secretion stimulation in assay [4] was 0.1%. Besides, in assay [5], the inhibition of viability was 5.33%. Besides, the viability decrease (inhibition) was -18.5% in assay [6] and -4.9% in assay [7].

Regarding `O=C(NCCN1CCOCC1)c1ccc(Cl)cc1`, in assay [1], the insulin secretion stimulation is -2.6%. For the same compound, the viability decrease in assay [2] was -7.6%. Besides, the tube area decrease in assay [3] was 6%. In assay [4], the GLP1 secretion stimulation was 0.4%. For the same compound, the inhibition of viability in assay [5] was -2.6%. Further, the results for the viability decrease (inhibition) in assay [6] and in assay [7] were 35.1% and -7.9%, respectively.

The values are drawn from PubChem BioAssay.
